# Screens from PubChem BioAssay.
# ERa SRC1 pot – enhancers of ERα–SRC-1 coactivator binding, primary screen, biochemical, TR-FRET, ERα LBD, low estradiol; Estrogen receptor (Homo sapiens), P03372; TR-FRET ERalpha-LBD/SRC-Cy5 coactivator binding, 2 h; 100 = basal binding, no effect; coactivator binding (% of control), % at 25.6 µM; 1.3% of 86,000 active; in the data active = activity above about 200%;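 note: binding measured in presence of low estradiol as agonist stimulus; 0% = peptide alone without receptor and 100% = receptor with peptide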
# Target sequence (P03372 whole entry, looked up, the tested form may be a part): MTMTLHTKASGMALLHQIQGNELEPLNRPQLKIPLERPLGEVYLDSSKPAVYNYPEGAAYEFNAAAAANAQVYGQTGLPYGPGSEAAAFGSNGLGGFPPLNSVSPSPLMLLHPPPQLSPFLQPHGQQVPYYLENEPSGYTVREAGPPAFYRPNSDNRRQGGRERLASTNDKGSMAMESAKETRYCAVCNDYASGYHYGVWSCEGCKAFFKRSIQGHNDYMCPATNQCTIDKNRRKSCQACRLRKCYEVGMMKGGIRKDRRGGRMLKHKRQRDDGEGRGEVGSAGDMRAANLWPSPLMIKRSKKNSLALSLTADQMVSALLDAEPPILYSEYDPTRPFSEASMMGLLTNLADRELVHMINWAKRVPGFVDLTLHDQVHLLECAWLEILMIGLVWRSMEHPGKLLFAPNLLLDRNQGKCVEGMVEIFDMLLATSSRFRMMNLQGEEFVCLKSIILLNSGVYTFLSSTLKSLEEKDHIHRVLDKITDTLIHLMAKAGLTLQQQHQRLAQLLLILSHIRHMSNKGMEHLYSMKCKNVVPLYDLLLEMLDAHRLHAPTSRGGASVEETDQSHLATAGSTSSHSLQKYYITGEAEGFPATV
# ERa SRC1 inh – ERα–SRC-1 coactivator interaction inhibitors, primary screen, biochemical, TR-FRET, ERα LBD, estradiol-bound; Estrogen receptor (Homo sapiens), P03372; TR-FRET ER-alpha LBD / SRC-1 peptide; inhibition, % at 25.6 µM; 1.7% of 86,000 active; AID 629, 2007; in the data active = inhibition above about 50%;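 note: 0% = receptor plus peptide control and 100% = peptide only without receptor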
# Smad3 FoxH1 inh – Smad3/FoxH1 peptide binding inhibitors, primary screen, biochemical, TR-FRET; 0.29% of 88,000 active; AID 630, 2007; TR-FRET Smad3/Dy647-FoxH1 peptide binding, europium anti-His; inhibition, % at 25 µM; Mothers against decapentaplegic homolog 3 (Homo sapiens), P84022;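 active = compounds that reduce the energy-transfer binding signal between the protein and its labelled peptide by more than half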;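 note: 0% = Smad3 plus labelled peptide maximal FRET and 100% = peptide-only background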
# MRP resist rev – reversal of MRP1-mediated doxorubicin resistance, primary screen, H69AR cells, doxorubicin co-treatment; 0.04% of 85,000 active; differential viability (reversal), % at 10 µM; H69AR cells + 2 uM doxorubicin, CellTiter-Glo, 72 h;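 active = viability drop by adding the cancer drug above about 55%, with treated viability meeting a 40% cutoff, limit read from the data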;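 note: viability without doxorubicin minus viability with 2 µM doxorubicin for each compound; larger differential means the compound sensitizes cells more to doxorubicin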
# ERb SRC1 inh – inhibitors of ERβ-SRC1 coactivator interaction, primary screen, biochemical, TR-FRET, ERβ LBD, SRC-1 peptide. Estrogen receptor beta (Homo sapiens), Q92731. TR-FRET ER-beta LBD / SRC1-Cy5 peptide binding; receptor agonist-loaded with 1 µM estradiol. inhibition, % at 25.6 µM. 1.3% of 86,000 active. AID 633, 2007;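 active = compounds whose percent inhibition of the receptor-coactivator binding signal exceeds about 50% in the single-dose screen, limit read from the data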;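 note: 0% = receptor plus peptide wells without compound and 100% = peptide-only wells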
# MRP1 act – H69AR viability gain despite doxorubicin, primary screen, MRP-1 activator project, H69AR cells, CellTiter-Glo | viability rescue | viability increase, % at 10 µM | 0.61% of 140,000 active | AID 799, 2007;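 active = viability gain under doxorubicin at or above a set limit, the compound median plus 3 SD, cut at about 4.7% in these data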;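 note: MRP-1 overexpressing cells given doxorubicin 25 µM after compound pretreatment; 18-22 h compound pretreatment then 72 h with doxorubicin before readout; 0% = doxorubicin-only wells and 100% = vehicle-treated cells without doxorubicin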
# * marks the source's active call; other numbers are inactive results; x = no result shown; [ ] = remark or other dose. Only some compounds are listed: those with a hit (about 2.8% of all), similar ones and a draw of the others.
SMILES,ERa SRC1 pot,ERa SRC1 inh,Smad3 FoxH1 inh,MRP resist rev,ERb SRC1 inh,MRP1 act
O=C(CSc1ncnc2c1oc1ccccc12)Nc1ccccc1C(F)(F)F,720.7*[fluorescence artefact?],23.1,-6.8,-1.7,28.7,-4.8
CN1C(=O)CSc2ccc(NC(=O)N3CCC(N4CCCCC4)CC3)cc21,52.7,57.8*,-2.2,3.7,51.3*,-1.3
Cc1cc(C)n2cc(CSc3nc4ccccc4s3)nc2n1,x,x,x,x,x,-2.0
CC1CC(C)(C)NC(C)c2ccccc21 (stereo not given),101.3,-9.3,-7.0,12.2,-9.2,-2.6
CC(CCc1ccccc1)NC(=O)c1nnc(Cc2ccc(Cl)cc2)o1 (stereo not given),116.8,-2.8,3.2,-10.3,2.8,9.9*
CS/C(=N\S(=O)(=O)c1ccccc1)c1ccccc1,x,x,x,x,x,0.0
CCCn1c(=O)c2ccccc2n2c(SCN3C(=O)c4ccccc4C3=O)nnc12,111.1,-3.2,4.8,-13.7,96.0*[fluorescence artefact?],x
NCCc1ccc(O)c(O)c1,x,x,x,x,x,4.2
Cc1ccc(N2C(=O)CSCC2=O)cc1,102.6,4.4,12.7,16.1,1.8,0.2
CC1=CC(C)(C)Nc2cc(C)c(C)cc21,113.9,-29.4,-1.8,14.3,-3.5,-2.1
Cc1ccc(S(=O)(=O)N2CCCCC2)cc1C(=O)Nc1ncn[nH]1,35.6,55.4*,10.9,-2.7,58.7*,-2.4
Cc1c(C(=O)N2CCN(c3ccccc3)CC2)sc2ncnc(N3CCN(c4ccccc4)CC3)c12,399.9*[fluorescence artefact?],1.7,7.5,-15.4,8.4,x
N#Cc1c(-c2ccco2)nc(SCC(=O)Nc2cccc(Cl)c2)[nH]c1=O,57.3,15.7,12.9,8.2,18.9,5.5*
Cc1ccc(-c2noc(C3CCCN(S(=O)(=O)c4ccc5ccccc5c4)C3)n2)o1 (stereo not given),81.2,8.6,9.6,-38.1,-0.6,7.3*
N#Cc1nc(COc2ccccc2Cl)oc1NCc1cccnc1,80.1,-3.3,1.0,-16.9,8.1,-5.0
C=C1CCO[C@@]2([C@H](O)[C@@](C)(O)CO)NC(=O)[C@]1(O)NC2=O,x,x,10.0,x,x,x
O=C(Nc1ccc(OC(F)(F)F)cc1)c1n[nH]c(Cn2cncn2)n1,x,x,x,x,x,4.9*
COC(=O)[C@H]1[C@@H]2C[C@H]3c4[nH]c5ccccc5c4CCN3C[C@H]2CC[C@@H]1O,x,x,-0.3,x,x,x
COc1ccc(/C=N/NC(=O)c2ccc(C)cc2)cc1CN1CCN(c2ccc(F)cc2)CC1,x,x,x,x,x,-3.8
O=C1CC(N2CCC(c3nc4ccccc4o3)CC2)C(=O)N1c1cc(Cl)cc(Cl)c1 (stereo not given),115.5,-1.9,9.2,4.7,-28.9,8.2*
Cc1ccc(NC2=CC(=O)CC(c3ccccc3)C2)cc1 (stereo not given),x,x,x,x,x,-3.6
C=CCn1c(NC(=O)c2ccccc2)c(C#N)c2nc3ccccc3nc21,36.2,73.7*[fluorescence artefact?],66.9*,0.3,42.1,x
NC(=O)c1oc2ccccc2c1NC(=O)c1ccc(F)cc1,x,x,x,x,x,-3.0
O=C(Nc1nc(=S)ss1)c1ccc(Cl)cc1Cl,49.8,9.4,5.2,3.2,-16.3,-2.4
COc1ccc(-c2c(C#N)c(SCC(N)=O)nc3c2CCCC3)cc1,284.7*,18.2,7.5,2.9,10.5,1.4
SMILES,ERa SRC1 pot,ERa SRC1 inh,Smad3 FoxH1 inh,MRP resist rev,ERb SRC1 inh,MRP1 act
c1cncc(-c2nn[nH]n2)c1,97.4,3.5,-1.4,0.4,63.0*[fluorescence artefact?],-1.2
COc1ccccc1NCCC(=O)OCC(=O)NCc1ccco1,30.4,77.4*[fluorescence artefact?],18.6,-8.5,61.3*[fluorescence artefact?],-2.3
CCCCCNC(=O)C1CC=CCC1C(=O)O (stereo not given),272.6*[fluorescence artefact?],-1.7,2.8,4.3,-2.4,-0.4
C[N+](C)(C)CCN[N@+]1(C)CCCc2ccccc21,x,x,103.2*,x,x,x
NS(=O)(=O)c1ccc(N=Nc2nc3[nH]cnc(=S)c3[nH]2)cc1,x,x,-6.5,x,x,x
COc1cccc(CNC(=O)c2cc3oc4ccccc4c3n2C)c1OC,102.2,2.1,-13.0,-10.0,-15.7,-0.1
CCOC(=O)C(C(=O)Nc1nc2ccccc2s1)C1CCCCC1 (stereo not given),93.4,8.2,5.0,-13.2,-10.8,7.1*
CSc1nc(C)cc(Nc2ccc(O)c(CN3CCCCC3)c2)n1,x,x,-8.0,x,x,x
O=C(O)/C(=C\c1ccc(O)cc1)c1cccc2ccccc12,x,x,1.4,x,x,x
CCCCCOc1ccc(OC(=O)c2ccncc2)cc1,100.3,-5.1,-1.1,-28.5,-9.0,-1.1
CSc1nnc(Cc2sc(-c3ccccc3)nc2-c2ccccc2)o1,98.2,5.8,9.2,11.8,-5.3,0.8
CCn1c(CNC(=O)c2ccco2)nnc1SCC(=O)Nc1cc(C(F)(F)F)ccc1Cl,x,x,x,x,x,-2.6
CCOC(=O)Cn1c(C(F)(F)F)nc2nc(Cl)c(Cl)nc21,x,x,55.8*,x,x,x
Cc1cc(C)cc(NC(=O)Cn2c(=O)oc3cc(S(=O)(=O)N4CCC(C)CC4)ccc32)c1,25.9,88.6*[fluorescence artefact?],-7.4,7.2,53.7*[fluorescence artefact?],-0.1
O=P(O)(CCP(=O)(O)c1ccccc1)c1ccccc1,x,x,1.2,x,x,x
COc1ccc2c(c1)c(=O)oc1cc(OCC(=O)NC3CCCCC3)ccc12,156.7,71.2*,-49.1,-6.3,72.3*,-3.3
Cc1cccc(Sc2nc(-c3ccccc3)ccc2C#N)c1,x,x,x,x,x,-4.2
CC(CCc1ccccc1)NC(=O)CN1CCN(Cc2ccc(Cl)cc2)C1=O (stereo not given),110.2,1.2,1.0,-8.6,-7.2,7.3*
COc1ccc(C(=O)NN/C(C)=C/C(=O)C(F)(F)C(F)(F)C(F)(F)F)cc1,x,x,x,x,x,4.6
O[C@@H](c1cc([C@@]23C[C@H]4CC[C@@H]2C[C@H](C4)C3)nc2c(Cl)cc(Cl)cc12)[C@@H]1CCCCN1,x,x,-8.7,x,x,x
COc1ccc(C2=[N+](C)CCn3cccc32)c(OC)c1,x,x,x,x,x,-2.3
O=C1C2[C@@H](c3ccccc3)N[C@@H](c3ccccc3)C1[C@@H](c1ccccc1)N[C@H]2c1ccccc1,x,x,-4.1,x,x,x
N#CCSc1nc2cc(C(=O)N3CCC(C(N)=O)CC3)ccc2c2nc3ccccc3n12,70.4,4.2,4.0,-21.5,1.0,6.1*
